# Measured values from PubChem BioAssay AID1645886 (National Center for Advancing Translational Sciences (NCATS), 2021).
# “And” between values parts separate entries of the source, which are not always exact repeats. Equal entries are not always repeated. The whole screen tested about 16,000 compounds, of which about 260 (1.6%) were called active. A call without a number means that no potency is given here. Inconclusive results (about 14%) are left out. The call rests on the fitted dose curve; in most records, active means well fitted inhibition curve with a large enough effect; inconclusive means small, poorly fitted or top-dose-only effect; inactive means no such curve, though single readings can be large or run the other way. Only a selection was taken, and actives are over-represented in it overall. Some compounds were tested as several samples or in several runs, with calls that do not always agree. *1 amine or outer side, *2 acyl side, *3 side chain or, on linkers, in order; H or OH if unused. Where a SMILES comes first, the peptide text is derived from it. Bridges are numbered along the chain shown (N, C = ends). [ ]: non-standard residue; d: D form. The star is where a group is joined. X12 = NC1=N[C@@H]([C@H](N[*:1])C(=O)[*:2])C[C@H](O)N1; ΔAla(Z-3-ureido) = NC(=O)N/C=C(\N)C(=O)O; β3hOrn = NCCC[C@H](N)CC(=O)*; Dap = NC[C@H](N)C(=O)O
# Biological target: Rap guanine nucleotide exchange factor 4 (Homo sapiens) (UniProt Q8WZA2)
# Assay: Validation qHTS for antagonist of cAMP-regulated guanine nucleotide exchange factor 4 (EPAC2); further: nearly all actives have a fitted effect of over 40% in size
# Settings: EPAC2 Rap1B BODIPY-GDP exchange, fluorescence; series mostly up to 112 µM
# Text: Principle Investigator: Xiaodong Cheng Ph.D. The University of Texas Medical Branch, […], TX MLPCN Grant: NS066510 In multi-cellular eukaryotic organisms, the effects of cAMP are transduced by two ubiquitously-expressed intracellular cAMP receptors, the classic protein kinase A/cAMP-dependent protein kinase (PKA/cAPK) and the more recently discovered exchange protein directly activated by cAMP/cAMP-regulated guanine nucleotide exchange factor (EPAC/cAMP-GEF). Both PKA and EPAC are ubiquitously expressed in all tissues, and an increase in intracellular cAMP levels will lead to the activation of both PKA and EPAC. Therefore, careful dissections of the individual role and relative contribution of EPAC and PKA within the overall cAMP signaling in various model systems are critical for further elucidating the mechanism of cAMP signaling. To date no EPAC-specific antagonists and agonist, as well as isoform-specific agonists have been reported, and developing EPAC-specific pharmacological probes to determine the physiological functions that EPAC play in the overall cAMP-mediated signaling remains a major challenge within the research field. Furthermore, identified regulators of EPAC may lead to new mechanism-based therapeutic strategies specifically targeting the EPAC / cAMP-signaling components as EPAC has been implicated to play important roles in major human pathological conditions such as diabetes, heart disease, and cancer. This qHTS will be used to screen the Molecular Libraries Small Molecule Repository (MLSMR) as a concentration-titration series using the NCGC unique quantitative screening (qHTS) platform to find activators for EPAC1. In addition, this assay will also be used as a counterscreen for the EPAC2 qHTS. This fluorescent based assay is developed and validated for EPAC1 that measures exchange using EPAC effector Rap1 complex with BODIPY-GDP, a GDP analog with a tethered fluorophores. Activators are identified by monitoring the change in fluorescence signal as the exchanged free BODIPY-GDP has a reduced fluorescence compared to Rap1-bound BODIPY-GDP. Increase in signal (activation) is the desired outcome for the EPAC1 agonist while no activity in this assay is desired for the EPAC2 agonist counterscreen. Reference: [1] de Rooij, J., Zwartkruis, F. J., Verheijen, M. H., Cool, R. H., Nijman, S. M., Wittinghofer, A., and Bos, J.L. (1998) Nature 396, 474-477.
# Briefly, three uL of reagents (100 nM EPAC2, 250 nM RAP1B-BODIPY-GDP, 50 uM GDP) were dispensed into a 1536-well Greiner black solid-bottom medium binding assay plate. Controls and test compounds (23 nL) were transferred to the plate via a Kalypsys pin tool equipped with a 1536-pin array. The plates were centrifuged at 1,000 rpm for 15 seconds followed by 5 minute incubation at room temperature. The assay plates were read at 5 minute intervals for 30 minutes in the ViewLux plate reader using 480nm excitation and 540nm emission filters. The results were normalized to the agonist positive control of 6.5 mM cAMP.
# Potency means the concentration at half of the fitted maximal effect.
# Chain of Rap guanine nucleotide exchange factor 4 (Homo sapiens) (Q8WZA2 whole entry, looked up): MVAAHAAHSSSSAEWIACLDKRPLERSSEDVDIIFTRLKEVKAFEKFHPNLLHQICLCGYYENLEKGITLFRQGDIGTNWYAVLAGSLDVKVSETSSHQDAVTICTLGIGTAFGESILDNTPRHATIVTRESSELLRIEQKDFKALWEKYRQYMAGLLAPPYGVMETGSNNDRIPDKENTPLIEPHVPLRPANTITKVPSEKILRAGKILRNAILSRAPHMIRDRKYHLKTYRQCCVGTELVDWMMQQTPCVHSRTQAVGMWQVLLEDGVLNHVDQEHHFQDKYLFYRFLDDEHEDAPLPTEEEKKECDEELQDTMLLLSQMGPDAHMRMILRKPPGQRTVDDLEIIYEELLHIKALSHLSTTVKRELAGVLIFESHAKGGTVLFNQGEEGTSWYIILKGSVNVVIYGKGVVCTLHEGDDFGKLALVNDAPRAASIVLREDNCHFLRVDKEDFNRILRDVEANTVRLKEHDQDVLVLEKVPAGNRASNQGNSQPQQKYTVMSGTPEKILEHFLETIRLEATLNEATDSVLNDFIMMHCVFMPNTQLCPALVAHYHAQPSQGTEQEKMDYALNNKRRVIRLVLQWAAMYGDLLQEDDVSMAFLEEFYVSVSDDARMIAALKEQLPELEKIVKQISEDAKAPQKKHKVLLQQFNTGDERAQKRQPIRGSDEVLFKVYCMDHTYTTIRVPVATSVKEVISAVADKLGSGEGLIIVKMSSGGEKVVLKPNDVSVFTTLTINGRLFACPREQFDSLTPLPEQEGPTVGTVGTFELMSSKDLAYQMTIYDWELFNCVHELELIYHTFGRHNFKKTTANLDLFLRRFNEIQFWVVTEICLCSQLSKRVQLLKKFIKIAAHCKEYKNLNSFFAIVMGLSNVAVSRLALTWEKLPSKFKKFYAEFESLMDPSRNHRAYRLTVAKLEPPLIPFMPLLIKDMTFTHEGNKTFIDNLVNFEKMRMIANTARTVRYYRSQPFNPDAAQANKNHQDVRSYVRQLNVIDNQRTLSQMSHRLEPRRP
Structure (SMILES),Potency,"activity, negative = inhibition"
CCOC(=O)N1CCC(N2CCOc3ccc(CN4CCC(O)(c5cccnc5)CC4)cc3C2)CC1,79.4 µM (active),
O=c1c(O)c(Br)ccc2c(Br)c(O)c(O)c(O)c12,inactive,
c1ccc(CN2CCN(Cc3ccc4c(c3)CN(Cc3c[nH]c5ccccc35)CCO4)CC2)nc1,inactive,
COc1ccc(C(=O)N2CCC[C@@]3(CCN(C(=O)NC(C)C)C3)C2)cc1,inactive,
CC(C)c1ccc2c(c1)c(SC(C)(C)C)c(CC(C)(C)C(=O)O)n2Cc1ccc(Cl)cc1,inactive and 50.1 µM (active),
CCC(C)[C@H]1COCCS(=O)(=O)N1Cc1ccc(C)cc1 (stereo not given in full),79.4 µM (active),
COc1ccc2c(c1)CCc1cnc(-n3ncc(C(=O)NCc4cccnc4)c3C3CC3)nc1-2,inactive,
CC(C)=CCN1CCC2(CCc3ccccc32)CC1,inactive,
COCCNc1cc(-c2c(C)noc2C)ncn1,inactive,
CN(C)c1ccc(-c2nc(NCCN3CCOCC3)c3ccccc3n2)cc1,inactive,
CN(C)c1ncc2nc(-c3ccc(F)cc3)c(=O)n(Cc3ccc(F)cc3)c2n1,inactive,
CCOC(=O)N1CCN(Cc2ccc3c(c2)CN(C(=O)c2cccc(-n4cccn4)c2)CCO3)CC1,inactive,
Cc1cccc(CNc2cc(-c3ccccc3Cl)ncn2)c1,inactive,
O=C1c2c(O)cccc2[C@@H]([C@@H]2O[C@H](CO)[C@@H](O)[C@H](O)[C@H]2O)c2cc(CO)cc(O)c21,inactive,
COc1ccc(-n2c(=O)c(-c3cn(C)c4ccccc34)nc3cnc(OC)nc32)cc1,inactive,
NNc1nnc(NN)c2ccccc12,inactive,
NCCC(=O)c1ccccc1N,inactive,
COc1ccc(CN2[C@@H](CC(=O)O)c3cc(F)ccc3S2(=O)=O)cc1,inactive,
COc1ccccc1CNc1ncnc2ccc(-c3c(C)noc3C)cc12,inactive,
c1cncc(CNc2ccnc(-c3ccc4c(c3)OCO4)n2)c1,inactive,
COC(=O)N1CCC2(CCCN(c3ccncc3)C2)CC1,inactive,
NCCC[C@H](N)CC(=O)N[C@H]1CNC(=O)[C@H]([C@H]2C[C@H](O)NC(N)=N2)NC(=O)/C(=C/NC(N)=O)NC(=O)[C@H](CO)NC(=O)[C@H](CO)NC1=O (β3hOrn-[Dap]SS[ΔAla(Z-3-ureido)][X12]; lactam 1-C),inactive,
COc1ccc(-n2c(CNC(=O)c3cc(C(F)(F)F)ccc3Cl)nnc2SC)cc1,inactive,
N#Cc1ccccc1-c1ccc2ncnc(NCc3cccnc3)c2c1,inactive,
Cc1ncc2c(c1CNS(=O)(=O)N(C)C)CCN(C(=O)c1ccccc1F)C2,inactive,

Structure (SMILES),Potency,"activity, negative = inhibition"
C[N+](C)(C)CCCCCNCC12CC3CC(CC(C3)C1)C2,inactive,
CCCCC/C=C\C/C=C\CCCCCCCCCC(=O)O,,-26.6% [at 11.4 µM] (inactive)
CCc1noc(C)c1C(=O)NCCN1Cc2cc(OC)ccc2OC(CC)C1 (stereo not given),inactive,
CC1C(O)CC2C(C(=O)O)=CO[C@@H](O[C@H]3OC(CO)C(O)C(O)C3O)C21 (stereo not given in full),inactive,
Cc1c(S(=O)(=O)O)oc2c1C(=O)C(=O)c1c-2ccc2c1CCCC2(C)C,44.7 µM (active),
CCCS(=O)(=O)NCc1c(C)ncc2c1CCN(C(=O)c1ccc(F)c(F)c1)C2,inactive,
COc1cc(-c2cccnc2)cc2c1OCCN(C(=O)Cc1csc(C)n1)C2,inactive,
Cc1c(O)cc2c(c1C)O[C@](C)(CCC[C@H](C)CCC[C@H](C)CCCC(C)C)CC2,inactive,
C=CC1(C)CC(=O)C2(O)C(C)(O1)C(OC(C)=O)C(O)C1C(C)(C)CCC(O)C12C (stereo not given),inactive,
CS(=O)(=O)NC(=O)CCC/C=C\C[C@H]1C(=O)C[C@@H](O)[C@@H]1/C=C/[C@H](O)COc1ccccc1,inactive,
CC1O[C@@H](Oc2c(-c3ccc(O)c(O)c3)oc3cc(O)cc(O)c3c2=O)C(O)C(O)C1O (stereo not given in full),inactive,
O=C(c1cnccn1)N1CCC[C@@]2(CCN(Cc3ccncc3)C2)C1,inactive,
COc1ccc2[nH]cc(CCNc3nc(-c4cccc(NS(C)(=O)=O)c4)nc4ccccc34)c2c1,inactive,
CCC1(C2CCN(Cc3cccnc3)CC2)NC(=O)N(CC2COc3ccccc3O2)C1=O (stereo not given),inactive,
O=C(Nc1cccc(F)c1)N1CCC2(CC1)CCN(S(=O)(=O)c1ccccc1)CC2,inactive,
COCc1c(C(=O)NC2CCCCC2)cnn1-c1nccc(-c2ccccc2OC)n1,inactive,
Nc1nc2c(nc(Cl)n2C2OC(CO)C(O)C2O)c(=O)[nH]1 (stereo not given),inactive,
Cc1nc2cnc(N3CCNCC3)nc2n(Cc2ccc(F)cc2)c1=O,inactive,
O=C(/C=C/c1cccc(F)c1)NC1CC1,inactive,
CC(O)[C@@H](N)C(=O)O (stereo not given in full),inactive,
COC(=O)C1CCCCN1Cc1ccc2c(c1)CN(Cc1cc(OC)c3c(c1)OCO3)CCO2 (stereo not given),inactive,
CC(=O)N1CCC2(CCCN(Cc3ccc(C#N)cc3)C2)CC1,inactive,
c1cncc(-c2nc(N3CCNCC3)c3ccccc3n2)c1,inactive,
COc1ncc2nc(-c3ccc(Cl)cc3)c(=O)n(-c3ccccc3)c2n1,inactive,
CC(=O)NC(=O)c1ccccc1O,inactive,
